Laboratory results taken from ChEMBL document CHEMBL1201862, “PubChem BioAssay data set” (2004).
Hit rate of the full screen: of about 400,000 compounds, about 2,100 (0.53%) were called active. Roughly 14% stayed inconclusive and do not appear here. The rule behind the calls is not given here. What follows is part of a selection rich in actives, with near analogues and random picks from the rest.

These compounds were tested against Ataxin-2 (Homo sapiens) (UniProt Q99700) (assay: qHTS for Inhibitors of ATXN expression.).
Chain of Ataxin-2 (Homo sapiens) (Q99700 whole entry): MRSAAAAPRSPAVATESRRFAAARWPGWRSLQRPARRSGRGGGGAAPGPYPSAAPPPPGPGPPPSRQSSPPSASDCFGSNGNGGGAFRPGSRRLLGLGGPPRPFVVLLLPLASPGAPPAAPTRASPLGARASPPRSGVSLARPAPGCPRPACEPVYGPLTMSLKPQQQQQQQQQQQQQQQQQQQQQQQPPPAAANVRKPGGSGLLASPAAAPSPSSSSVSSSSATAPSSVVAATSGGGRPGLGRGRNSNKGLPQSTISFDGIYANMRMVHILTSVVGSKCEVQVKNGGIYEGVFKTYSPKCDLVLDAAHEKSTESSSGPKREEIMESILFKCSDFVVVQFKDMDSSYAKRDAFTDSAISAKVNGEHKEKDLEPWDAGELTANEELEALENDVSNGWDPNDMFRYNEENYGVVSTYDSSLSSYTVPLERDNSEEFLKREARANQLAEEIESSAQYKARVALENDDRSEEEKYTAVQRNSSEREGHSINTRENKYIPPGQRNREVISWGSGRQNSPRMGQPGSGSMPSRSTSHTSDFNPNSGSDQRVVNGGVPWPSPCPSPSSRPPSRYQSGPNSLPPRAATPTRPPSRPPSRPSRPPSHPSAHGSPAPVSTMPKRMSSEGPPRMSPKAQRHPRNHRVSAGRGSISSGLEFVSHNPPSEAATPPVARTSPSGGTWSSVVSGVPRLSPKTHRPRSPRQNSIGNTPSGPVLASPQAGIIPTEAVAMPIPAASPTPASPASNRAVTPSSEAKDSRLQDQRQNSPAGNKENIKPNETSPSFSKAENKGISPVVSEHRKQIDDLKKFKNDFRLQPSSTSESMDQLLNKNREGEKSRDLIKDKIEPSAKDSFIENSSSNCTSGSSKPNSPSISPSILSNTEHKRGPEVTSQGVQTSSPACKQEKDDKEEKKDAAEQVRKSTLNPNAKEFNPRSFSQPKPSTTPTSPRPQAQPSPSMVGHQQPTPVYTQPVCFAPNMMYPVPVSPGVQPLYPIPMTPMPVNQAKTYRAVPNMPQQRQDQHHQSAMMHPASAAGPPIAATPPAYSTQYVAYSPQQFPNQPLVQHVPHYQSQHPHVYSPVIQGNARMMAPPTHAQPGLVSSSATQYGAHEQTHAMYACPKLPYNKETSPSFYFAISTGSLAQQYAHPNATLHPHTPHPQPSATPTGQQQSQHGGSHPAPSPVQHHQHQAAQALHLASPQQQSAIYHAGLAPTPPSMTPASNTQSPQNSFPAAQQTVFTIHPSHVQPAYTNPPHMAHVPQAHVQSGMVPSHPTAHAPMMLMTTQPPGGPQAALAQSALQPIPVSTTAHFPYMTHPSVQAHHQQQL
Assay type: functional
`CCC(=O)c1cc2c(C)cc(=O)oc2c(C)c1OC(C)=O` was tested, and the Potency was “inactive”. `CC#CCN(Cc1ccco1)C(=O)C1CCC(=O)N(CCc2cccc(F)c2)C1` (stereo unspecified) was tested, and the Potency was “inactive”. In the case of `Cc1cccc(NC(=O)NNC(=O)c2cc3ccccc3cc2O)c1C`, the Potency is reported as “inactive”. For `CCn1nc(NC(=O)C(C)(C)C)c2cc3cccc(C)c3nc21`, the Potency was “inactive”. In the case of `CCN1C(=O)c2cccc3c(S(=O)(=O)NCC4CCCO4)ccc1c23` (stereo unspecified), the Potency is reported as “inactive”. `COc1ccc(NC(=O)c2ccc(-c3ccc(-c4noc(C)n4)cc3C)cc2)cc1N1CCN(C)CC1` was tested, and the Potency was 39.8 µM (active). For `COC(=O)/C=C\C(=O)Nc1cccc([N+](=O)[O-])c1`, the Potency was 31.6 µM (active). For `Cc1ccc(S(=O)(=O)/N=c2\ccc(Cl)cn2C(F)F)cc1`, the Potency was “inactive”. With `NC(c1csc(NC(=O)Nc2cccc(C(F)(F)F)c2)n1)C1CCCCC1` (stereo unspecified) the Potency was 28.2 µM (active). With `CCCc1[nH]c2ccc(C#N)cc2c1CCC` the Potency was 35.5 µM (active). For `Oc1c(Br)cc(Br)cc1/C=N\c1cccnc1`, the Potency was “inactive”. For `Cc1occc1C(=O)NNC(=O)Nc1ccc(Cl)c(Cl)c1`, the Potency was “inactive”. In the case of `CCCCC[C@@H](C)N1C[C@H](COCc2ccccc2)Oc2cc(N3CCC[C@@H]3CO)ccc2S1(=O)=O`, the Potency is reported as 39.8 µM (active). In the case of `COc1ccc(-c2c(C)c3ccc(O)c(CN4CCCC(C)C4)c3oc2=O)cc1OC` (stereo unspecified), the Potency is reported as “inactive”. With `O=C1CCCC(O)=C1Sc1cc(Cl)c(Cl)cc1Cl` the Potency was “inactive”. With `Cc1cccn2c(=O)c3cc(C(=O)NCC4CCCO4)c(=N)n(Cc4ccc(F)cc4)c3nc12` (stereo unspecified) the Potency was “inactive”. With `Cc1nc2nc(-c3cccs3)cn2nc1C` the Potency was “inactive”. `CC[C@@H]1C(c2ccccc2)=NN(c2ccccc2)[C@H]1C(=O)N1CCOC1=O` was tested, and the Potency was “inactive”. With `COc1cc2c(cc1/C=C1/NC(=O)N(CC(=O)Nc3ccccc3)C1=O)OCO2` the Potency was “inactive”. With `O=C(OC12CC3CC(CC(C3)C1)C2)c1ccc(NCc2cc(O)ccc2O)cc1` the Potency was 8.44 µM (active). For `CCN1CCc2c(sc(NC(=O)c3ccc(S(=O)(=O)N4CCCC(C)C4)cc3)c2C(=O)OC)C1` (stereo unspecified), the Potency was “inactive”. In the case of `CC(C)C[C@H]1COc2cccc(N3CCN(Cc4ccccc4F)CC3)c2S(=O)(=O)N1`, the Potency is reported as 12.6 µM (active). `C=C1C(=O)OC2C1CCC(C)=CCCC1(C)OC21` (stereo unspecified) was tested, and the Potency was 22.4 µM (active). For `Cc1cc2c(cc1C)CSC(c1c(O)ccc3ccccc13)SC2`, the Potency was 35.5 µM (active). For `N#Cc1ccccc1NC(=O)CSc1nc(-c2ccccc2)cc(C(F)(F)F)c1C#N`, the Potency was “inactive”. `COC(=O)[C@]12CCCCC=C1N(CCC1=CCCCC1)C(=O)[C@H](CC(=O)NCCc1ccccc1OC)C2` was tested, and the Potency was 39.8 µM (active). With `Cc1c(O)ccc2c(CN3CCN(C/C=C/c4ccccc4)CC3)cc(=O)oc12` the Potency was “inactive”. `Cc1ccc(NC(=O)CSc2nc3ccccc3c(=O)n2CCCC(=O)NCCCN2CCOCC2)cc1` was tested, and the Potency was “inactive”. For `O=C(C1=C(c2ccccc2)C(=O)c2ccccc2C1=O)c1ccccc1`, the Potency was 7.08 µM (active). With `O=S1(=O)C=C(Sc2nnc(-c3ccccc3)o2)c2ccccc21` the Potency was 11.2 µM (active). `CC1(C)NC(=O)N(CC(=O)N2CCN(S(=O)(=O)c3cc(Cl)ccc3Cl)CC2)C1=O` was tested, and the Potency was “inactive”. For `COc1ccc(CNC(=O)COC(=O)c2ccc(OCC3CCCO3)cc2)cc1` (stereo unspecified), the Potency was “inactive”. `O=C(CN1CCN(Cc2ccccc2)CC1)Nc1ccc2c(c1)CCC2` was tested, and the Potency was “inactive”. With `Nc1ccc2cc3ccccc3cc2c1` the Potency was “inactive”. `CCOc1cc(-c2noc(-c3ccncc3)n2)cc(Br)c1OC` was tested, and the Potency was 44.7 µM (active). In the case of `NC(=S)NN=Cc1nccc2c(C(F)(F)C(F)(F)C(F)(F)F)cccc12`, the Potency is reported as 1 µM (active). In the case of `O=[N+]([O-])c1cccc(S(=O)(=O)NCC2CC3CCC2C3)c1` (stereo unspecified), the Potency is reported as “inactive”. `O=C(CC1CCCCC1)NCc1nc(-c2ccccc2)no1` was tested, and the Potency was “inactive”. In the case of `O=C(Nc1ccc(C(=O)NCCCN2CCN(c3ccc(F)cc3)CC2)cc1)C1=CSCCO1`, the Potency is reported as “inactive”. In the case of `CCc1cc(=O)oc2c(C)c(O)c(CN3CCCCC3)cc12`, the Potency is reported as “inactive”. `Cc1sc2nc3ccc(NCc4ccco4)nn3c(=O)c2c1C` was tested, and the Potency was “inactive”. In the case of `O=C(O)c1ccn2c(C(=O)c3ccc(Cl)cc3)c(-c3ccccc3)cc2c1`, the Potency is reported as “inactive”. For `CCOc1ccccc1-c1c2cc(O)c(=O)cc-2oc2cc(O)c(O)cc12`, the Potency was 11.2 µM (active). `COC(=O)c1cccc(C(=O)NCc2nc(-c3cccc(NC(=O)c4ccoc4C)c3)oc2C)c1` was tested, and the Potency was 31.6 µM (active). `CCCCCCc1cc2cc(-c3nnc(-c4ccccc4)o3)c(=O)oc2cc1O` was tested, and the Potency was “inactive”. For `O=c1oc2c(CN3CCOCC3)c(O)ccc2cc1-c1ccccc1`, the Potency was “inactive”. `CN(C)c1ccc(/C=N/NC(=O)c2ccc3[nH]cnc3c2)cc1` was tested, and the Potency was “inactive”. For `CC(=O)N1N=C2c3ccccc3CCC2C1c1ccc(F)cc1` (stereo unspecified), the Potency was “inactive”. For `O=C(CSc1c2c(nc3ccc(Cl)cc13)CCCC2)NCCCN1CCOCC1`, the Potency was 35.5 µM (active). `Nc1c(C(=O)N2CCCC2)sc2nc3c(cc12)CCCCCC3` was tested, and the Potency was “inactive”. For `Nc1ccc(C#Cc2ccc3c(=O)c4ccccc4oc3c2)cc1`, the Potency was “inactive”. In the case of `CC(C)(C)c1cc(C(=O)NNc2cccc(Cl)c2)n(Cc2ccccc2)n1`, the Potency is reported as “inactive”. In the case of `Cc1c(Cc2ccccc2)c(=O)oc2c(CN(C)C)c(O)c(Cl)cc12`, the Potency is reported as “inactive”. `Oc1ccc(C23CC4CC(CC(C4)C2)C3)cc1O` was tested, and the Potency was 39.8 µM (active). `COc1ccc(C(=O)/C=C/c2cn(CC(O)CN3CCc4ccccc43)c3ccccc23)cc1` (stereo unspecified) was tested, and the Potency was “inactive”. In the case of `CN(C)C(=O)CCc1ccc2c3c([nH]c2c1)[C@]1(C)[C@@H](C(=O)N2CCCCC2)C[C@H](CC(=O)NCC24C[C@H]5C[C@@H](C2)C[C@@H](C4)C5)C(=O)N1CC3`, the Potency is reported as 39.8 µM (active). With `CCn1c(=O)cc(OCC(=O)N2CCN(c3ccc(C)cc3)C(C)C2)c2ccccc21` (stereo unspecified) the Potency was 28.2 µM (active). With `CCNc1nc2nc3ccc(C)cn3c(=O)c2cc1C(=O)NCC1CCCO1` (stereo unspecified) the Potency was “inactive”. For `CCc1cccc2sc(N3CCN(C(=O)c4ccc([N+](=O)[O-])o4)CC3)nc12`, the Potency was 39.8 µM (active). In the case of `N#Cc1ccc(C(=O)OCC(=O)Nc2cccnc2Cl)cc1`, the Potency is reported as “inactive”. `CC1=CN2C(=N)/C(=C/c3ccc([N+](=O)[O-])o3)C(=O)N=C2S1` was tested, and the Potency was 28.2 µM (active). With `N=c1c(C(=O)NC2CCCC2)cc2c(=O)n3ccccc3nc2n1CC1CCCO1` (stereo unspecified) the Potency was “inactive”. In the case of `CC1=CC(C)(C)N2C(=O)/C(=N/c3ccc(O)cc3)c3cccc1c32`, the Potency is reported as 31.6 µM (active). `COc1ccc(N2CC(C(=O)N[C@@H](C)C(=O)NCc3ccccc3OC)CC2=O)cc1` (stereo partly specified) was tested, and the Potency was “inactive”. `COc1ccccc1N/C=C/c1onc(C)c1[N+](=O)[O-]` was tested, and the Potency was “inactive”. With `CCOc1cccc(/C=N/NC(=O)CC2C(=O)NN=C2C)c1O` (stereo unspecified) the Potency was “inactive”. For `CCCN(CC(=O)Nc1ccc(F)c(F)c1F)C(=O)Cc1ccc(OC)c(S(=O)(=O)N2CCOCC2)c1`, the Potency was “inactive”. In the case of `CCn1c(SCC(=O)Nc2cccc(Cl)c2)nnc1-c1nonc1NC(C)=O`, the Potency is reported as “inactive”. `COc1ccc(S(=O)(=O)N2CCOCC2)cc1NC(=O)COC(=O)c1oc2ccccc2c1C` was tested, and the Potency was “inactive”. In the case of `O=C(CCl)N(c1ccccc1)c1ccccc1`, the Potency is reported as 7.52 µM (active). `Cn1c(N)c(C(=O)CN2CCc3ccccc3C2)c(=O)n(C)c1=O` was tested, and the Potency was “inactive”. With `COc1ccc(-c2cc3ccc(O)c(CN4CCCC(C)C4)c3oc2=O)cc1OC` (stereo unspecified) the Potency was “inactive”. For `CCCCCN1C(C(=O)c2ccccc2)=C(NC(=O)c2ccc(OC)c(OC)c2)c2ccccc2S1(=O)=O`, the Potency was “inactive”. In the case of `COc1ccc(C2=CC(c3cccc(C)c3)n3nnnc3N2)cc1` (stereo unspecified), the Potency is reported as “inactive”. With `CC1=NN2C(=N)/C(=C\c3cc(C)n(-c4cccc(C)c4)c3C)C(=O)N=C2S1` the Potency was “inactive”. `S=C(NCCCN1CCOCC1)N1CCN(c2nc(-c3ccc(Cl)cc3)cs2)CC1` was tested, and the Potency was 31.6 µM (active). For `CS(=O)(=O)Nc1nc2n(n1)C(c1ccccc1)C=C(c1ccc(Br)cc1)N2` (stereo unspecified), the Potency was “inactive”. For `CC(NCC(O)COCCC12CC3CC(CC(C3)C1)C2)c1ccccc1` (stereo unspecified), the Potency was 39.8 µM (active). In the case of `CCCc1cc(O)nc(SCC(=O)Nc2ccc(C)c(S(=O)(=O)N3CCCCC3)c2)n1`, the Potency is reported as “inactive”. For `CN(CCO)c1nc(NCc2ccccc2)c2cnn(C)c2n1`, the Potency was “inactive”. `COc1ccccc1NC(=O)C1=C(C)Nc2nc(SCc3ccccc3)nn2C1c1cccc(O)c1` (stereo unspecified) was tested, and the Potency was 31.6 µM (active). For `CCN(CC)c1ccc(/C=c2\sc3nc4ccccc4n3c2=O)c(O)c1`, the Potency was “inactive”. With `C/C(=N\c1ccc(C)cc1C)c1sc2ccccc2c1O` the Potency was “inactive”. With `CC1CCN(c2ccc3c(c2)S(=O)(=O)c2cccc(C(=O)O)c2C3=O)CC1` the Potency was “inactive”. `COc1ccccc1CC(=O)NC(=O)c1ccccc1O` was tested, and the Potency was “inactive”. In the case of `CCOCCn1c(CN2CCCC(C)C2)nc2c1c(=O)n(C)c(=O)n2C` (stereo unspecified), the Potency is reported as “inactive”. For `Nc1c(C(=O)NCCN2CCOCC2)c2nc3ccccc3nc2n1CCc1ccccc1`, the Potency was “inactive”. In the case of `C/C(CC(=O)Nc1ccc2c(c1)OCCO2)=N\NC(=O)COc1ccccc1C`, the Potency is reported as “inactive”. With `O=C(c1ccco1)[C@@H]1[C@@H]2C(=O)N(c3ccc(F)cc3)C(=O)[C@@H]2[C@H]2C=Cc3ccccc3N21` the Potency was “inactive”. With `CCn1cc(C2N3CC4(C)CN2CC(C)(C3)C4=O)c2ccccc21` (stereo unspecified) the Potency was “inactive”. With `Cc1ccc(NC(=O)CSc2nc3nc(O)cc(O)c3s2)c(Br)c1` the Potency was “inactive”. In the case of `CCOC(=O)N(C)c1c(CC)nc2c(OCc3ccc(Cl)cc3)cccn12`, the Potency is reported as 20 µM (active). For `CN(CC(=O)Nc1ccc(Cl)cc1)CC(=O)N1CCc2ccccc21`, the Potency was “inactive”. `C#CCOCCOCCOCCNc1nc(N2CCN(C(=O)CCCCCCCCCCNC(=O)Cn3cc(C[C@@H](C)O)nn3)CC2)nc(N2CCN(C(=O)CCCCCCCCCCNC(=O)[C@@H]([C@H](C)CC)n3cc(CCCCCN)nn3)CC2)n1` was tested, and the Potency was 20 µM (active). With `Cc1ccc(-c2nnc(NC3CCCCC3)c3ccccc23)cc1S(=O)(=O)N1CCN(C)CC1` the Potency was 11.2 µM (active). In the case of `COc1ccccc1-c1noc(CSc2nnc(Cc3ccccc3)n2-c2ccc(C)c(C)c2)n1`, the Potency is reported as 35.5 µM (active).
